Positions count from the first letter of the chain named.
Legend:
Test in all cases: HT-SELEX; high values mean tight binding
Settings in all cases: protein: recombinant; vector His6-GST; dsDNA, one strand shown
SALL4 ZFC4 WT (HT-SELEX) = biological target: T1, SALL4 ZFC4 WT (HT-SELEX) (Mus musculus, UniProt Q8BX22 870-940)
T1 sequence: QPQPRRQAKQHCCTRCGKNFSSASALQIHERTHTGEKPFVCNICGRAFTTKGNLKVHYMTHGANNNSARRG
In short: (§1)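 Up to 6 cycles of selection were run in triplicate. In each, purified recombinant mouse SALL4 zinc finger cluster 4 (residues 870–940, 1 µg) was incubated with library DNA (1.5 µg first cycle, 200 ng later) in 100 µl of 10 mM Tris–HCl pH 7.5, 50 mM NaCl, poly(dI-dC), DTT for 10 min at room temperature, then complexes were captured on Ni2+ beads, washed and PCR-amplified; final pools were MiSeq-sequenced and scanned for 6-mers. Binding signal is each canonical k-mer's read fraction as fold change versus the initial random library.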

[1] = biological target: T2, SALL4 ZFC4 R900W (HT-SELEX) (Mus musculus, UniProt Q8BX22 870-940, R900W)
T2 sequence: T1 sequence with R31W
In short: as §1

[2] = biological target: T3, SALL4 ZFC4 G921D (HT-SELEX) (Mus musculus, UniProt Q8BX22 870-940, G921D)
T3 sequence: T1 sequence with G52D
In short: as §1

Sequence | binding signal (SALL4 ZFC4 WT (HT-SELEX)) [fold-change vs cycle 0] | binding signal [1] [fold-change vs cycle 0] | binding signal [2] [fold-change vs cycle 0]
GAGTAC | 0.903 ± 0.0224 | 0.992 ± 0.045 | 1.04 ± 0.0172
TAGACA | 1.18 ± 0.0561 | 1.3 ± 0.0829 | 1.28 ± 0.0805
CCCTTA | 0.943 ± 0.0612 | 1.06 ± 0.0532 | 1.02 ± 0.0595
CGATTA | 1.16 ± 0.0473 | 1.17 ± 0.0726 | 1.18 ± 0.023
CGGAAC | 0.339 ± 0.0284 | 0.417 ± 0.0399 | 0.524 ± 0.0677
GCTCTA | 0.572 ± 0.0244 | 0.686 ± 0.0351 | 0.788 ± 0.0186
AGAGCT | 0.658 ± 0.0205 | 0.784 ± 0.026 | 0.8909 ± 0.00859
CAACAA | 1.1 ± 0.0197 | 1.21 ± 0.0488 | 1.2 ± 0.0481
AATCGC | 0.437 ± 0.0162 | 0.483 ± 0.0175 | 0.628 ± 0.0598
AATTCG | 0.945 ± 0.024 | 1.008 ± 0.0043 | 1.07 ± 0.0346
ATAAAG | 2.23 ± 0.104 | 2.12 ± 0.11 | 1.79 ± 0.17
AGATGA | 1.49 ± 0.0331 | 1.6 ± 0.074 | 1.46 ± 0.104
TATCAA | 2.32 ± 0.148 | 2 ± 0.128 | 1.87 ± 0.178
CAACCG | 0.334 ± 0.0164 | 0.389 ± 0.015 | 0.509 ± 0.0746
AAGAAG | 1.4 ± 0.0333 | 1.63 ± 0.0977 | 1.45 ± 0.147
AGGGTA | 0.87 ± 0.0133 | 1 ± 0.0465 | 0.989 ± 0.0135
CATAGG | 0.854 ± 0.0242 | 0.918 ± 0.0253 | 0.978 ± 0.022
TCCTCA | 0.899 ± 0.0263 | 1.04 ± 0.0214 | 1.06 ± 0.0234
TCTAAA | 1.79 ± 0.0986 | 1.85 ± 0.144 | 1.67 ± 0.161
AGGGAT | 0.9983 ± 0.00779 | 1.11 ± 0.0341 | 1.07 ± 0.0457
CCAGTA | 0.785 ± 0.049 | 0.922 ± 0.0301 | 0.962 ± 0.0332
CTTTGC | 0.581 ± 0.0144 | 0.663 ± 0.0189 | 0.743 ± 0.024
AGCATG | 0.713 ± 0.0228 | 0.806 ± 0.0264 | 0.882 ± 0.0429
GAATGA | 1.42 ± 0.0437 | 1.57 ± 0.0566 | 1.43 ± 0.0639
CCTTCG | 0.394 ± 0.0327 | 0.487 ± 0.0246 | 0.582 ± 0.0265
GATACC | 0.884 ± 0.044 | 0.969 ± 0.034 | 1.04 ± 0.0218
AAGTCG | 0.537 ± 0.0353 | 0.634 ± 0.0134 | 0.747 ± 0.0488
CGACAA | 0.4483 ± 0.00206 | 0.523 ± 0.0149 | 0.653 ± 0.0169
AACCCA | 0.813 ± 0.0466 | 0.894 ± 0.0477 | 0.963 ± 0.0141
GCTTGA | 0.627 ± 0.00807 | 0.737 ± 0.0133 | 0.831 ± 0.0377
